Results reported in PMC12136788.
Changes are numbered by the printed parent chain. Whole data set: some 5,800 sequences, median “enrichment r” near 0.68, cut for the highest 2% near 11. The list comes from a sample in which the highest values are over-represented; it also holds similar and randomly drawn sequences.

T1: UNK ZnF1-6 (called full-length) (human, UniProt Q9C0B0 30-357)
T1 sequence: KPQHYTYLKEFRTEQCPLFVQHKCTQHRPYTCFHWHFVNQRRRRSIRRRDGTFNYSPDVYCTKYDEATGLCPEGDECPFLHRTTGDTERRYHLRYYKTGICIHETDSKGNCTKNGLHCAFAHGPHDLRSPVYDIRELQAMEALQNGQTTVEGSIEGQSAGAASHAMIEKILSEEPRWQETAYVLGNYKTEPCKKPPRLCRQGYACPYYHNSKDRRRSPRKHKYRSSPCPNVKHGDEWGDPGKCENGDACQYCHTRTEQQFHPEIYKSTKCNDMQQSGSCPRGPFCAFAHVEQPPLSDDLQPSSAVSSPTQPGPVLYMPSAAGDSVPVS

B1: chr4:150908776:150908877:-|CDS|ENSG00000198589|msi1|FALSE|bound_elsewhere (ssRNA)
RNA: GGGAGUUCUACAGUCCGACGAUCGUUGAUUUGUACUUAGAUUCUCUUUGUGGCAUACUAUUUAACUGUUUUUAAUUAAUUCUUAGGGUACAUUUAAAUUCAAAGCAGAAAGCGACCUUUUCCUUGCUGAGCAUCACAAACUUUCAACAGAGGAUUGAGCAUCA
B2: chr2:150470103:150470218:-|CDS|ENSG00000115963|unk|total|mutant (ssRNA)
RNA: GGGAGUUCUACAGUCCGACGAUCAUGGCCAAACAGAUUGGAGCAGCUACUUAUAUCGAAUGCUCAGCUUUACAGUCGGAAAACCGCGUCAGAGACAUUUUUCACGUUGCCACCUUGGCAUGUGUAAAUAAGACAAAUAAAAACCAACAGAGGAUUGAGCAUCA
B3: chr3:120396629:120396730:-|3pUTR|ENSG00000163430|msi1|FALSE|unique (ssRNA)
RNA: GGGAGUUCUACAGUCCGACGAUCGCCUUCAUUUCUAGGAGUGCUUUAAGAGAAACUGUAAAUGGUGCUCUGGGGCUGGAGGCUAGUAAGGAAACUGCAUCACGAUUGAAAGAGGAACAGACCCAAAUCUGAACCUCUUUUGAGCAACAGAGGAUUGAGCAUCA
B4: chr14:100883672:100883793:-|CDS|ENSG00000254656|unk|FALSE|unique (ssRNA)
RNA: GGGAGUUCUACAGUCCGACGAUCUCUAUUCCGGGUCCCUCAGCCGGAUUCCCUAGACAGUCUGAUUGUGCUCAUCCUGCAAAUAGAAGAGAAGCUGGCAGAGAGAAGAGCUAUGCUCAGGCUGCCCCCCGAGGCCCGCCCCCGCAACAGAGGAUUGAGCAUCA
B5: chr8:23842440:23842541:-|3pUTR|ENSG00000159167|msi1|total|mutant (ssRNA)
RNA: GGGAGUUCUACAGUCCGACGAUCCCAAUGCGACAAGCCGUUCAUGAGUAUUCCCCGCAAAUUUCUCUCUUUCUUCAGUUCAGCCGAUUUCCUUUUUUCUUUUCUUUUUUUUUUUUUUUUUUUUUGGCUGUGACCUCUUCAAACCAACAGAGGAUUGAGCAUCA
B6: chr8:23842440:23842541:-|3pUTR|ENSG00000159167|msi1|FALSE|unique (ssRNA)
RNA: B5 RNA with C37U, C38A, C54U, C55A, C83U, C84A
B7: ENSG00000103657:stop:overlap|stop_codon|ENSG00000103657|stop_codon|NA|stop_codon (ssRNA)
RNA: GGGAGUUCUACAGUCCGACGAUCAGUUUUCUGUUGCUUUGACCAAAGAUGGUCAUGUGUAUACCUUUGGUCAAGGUGGUGAGUAGUCACUAUGACCUCCUUUCAGUAUAGAUAAUUUUCCACUUCUCUUUCAUGUGCUUUAUUCAACAGAGGAUUGAGCAUCA
B8: chr19:582815:582998:+|CDS_3pUTR|ENSG00000172270|msi1_unk|total|mutant (ssRNA)
RNA: GGGAGUUCUACAGUCCGACGAUCUCAUACACUUCCUUCUUUUUUAAAAAAGUUGGGUUUUCUCCAUUCAGGAUUCUGUUCCUCCGGUUUUUUUCCUUCUGAAGUGUUUCACGAGAGCCCGGGAGCUGCUGCCCUGCGGCCCCGCAACAGAGGAUUGAGCAUCA
B9: ENSG00000165868:stop:overlap|stop_codon|ENSG00000165868|stop_codon|NA|stop_codon (ssRNA)
RNA: GGGAGUUCUACAGUCCGACGAUCAGCAGCCGGCCAAGCAGUUCAUGAGACAAGCUGCCUACCAGGCGGACCCUAUGGAUCUUUAGGAGUAGAUUAUGAGUUCGAAAAACUUCUGUAUAAAAUAUUUGGAGAGGAUUUUAUUGACAACAGAGGAUUGAGCAUCA
B10: ENSG00000124766:be:win_601|CDS|ENSG00000124766|bound_else_gene|NA|bound_elsewhere_windowed (ssRNA)
RNA: GGGAGUUCUACAGUCCGACGAUCUCCAAAGUGGCGGGCGGCGCGGGCGGUGGGGUUAGCAAACCGCACGCCAAGCUCAUCCUGGCAGGCGGCGGCGGCGGCGGGAAAGCAGCGGCUGCCGCCGCCGCCUCCUUCGCCGCCGAACAACAGAGGAUUGAGCAUCA
B11: chr3:160434497:160434598:+|3pUTR|ENSG00000113810|msi1|FALSE|bound_elsewhere (ssRNA)
RNA: GGGAGUUCUACAGUCCGACGAUCUUUAUGAUAGGUUUAUCCGGGUACUAAAUGCAUUUCAACUUGAUAGUUUCAACUUAUGAUAGGUUUACCAGGAUGUAGUCCCACUGUUGAGGAGCAUCUAUUUAGGGGUUAAUUACUUUACAACAGAGGAUUGAGCAUCA
B12: chr7:6403584:6403671:+|3pUTR|ENSG00000136238|msi1_unk|FALSE|overlapping (ssRNA)
RNA: GGGAGUUCUACAGUCCGACGAUCUUUUCUAGUAACUAGGUGUAAAAAUCAUGUGUUGCAGCUUUAUAGUUUUUAAAAUAUUUUAGAUAAUUCUUAAACUAUGAACCUUCUUAACAUCACUGUCUUGCCAGAUUACCGACACUGCAACAGAGGAUUGAGCAUCA
B13: ENSG00000136451:be:win_2501|3pUTR|ENSG00000136451|bound_else_gene|NA|bound_elsewhere_windowed (ssRNA)
RNA: GGGAGUUCUACAGUCCGACGAUCUCCCAAUCAGAGCCUGUUGAUAUUACAACAGGGACAGAUGUGUUAGUUGCUCACUAGAGUUUAUGUCUUAUAUUAAAUUGUAUACAGUUUUUAUUCUAACCACUAACUAGGUAGUGUAUGCAACAGAGGAUUGAGCAUCA
B14: chr12:76028505:76028606:-|3pUTR|ENSG00000139289|msi1|FALSE|unique (ssRNA)
RNA: GGGAGUUCUACAGUCCGACGAUCAAGUCUUGGUCAGUAUUUUUCCAGCAUUUAAAUUGAAACGGUCAGUAUUAGACCACUGCUAGGUUAUGUAGUCAAGAAAUAAAAAUAGAAUUACAUGCUACAGAUGUCUUUAUUCUCCUUCAACAGAGGAUUGAGCAUCA
B15: ENSG00000136451:be:win_2551|3pUTR|ENSG00000136451|bound_else_gene|NA|bound_elsewhere_windowed (ssRNA)
RNA: GGGAGUUCUACAGUCCGACGAUCUCACUAGAGUUUAUGUCUUAUAUUAAAUUGUAUACAGUUUUUAUUCUAACCACUAACUAGGUAGUGUAUGCCCCUUCAGAACAUGCAGAGUGUAUCUUUUUUUAAAUUUCUCCUUCCGUUCAACAGAGGAUUGAGCAUCA
B16: chr2:48379045:48379146:+|3pUTR|ENSG00000170802|unk|FALSE|unique (ssRNA)
RNA: GGGAGUUCUACAGUCCGACGAUCCCUUAUCCUCUUUUCUGAUGUAGCAUAAAAAUUGUCCCGGUUUGAGUUAUAACUGCCAGUAGAUGACCAGUCACAAGUGAACCACUUCUCAGUUGCCAAUCUUUGCUCAUAUUAAAAACACAACAGAGGAUUGAGCAUCA

Each binder was assayed against T1, UNK ZnF1-6 (called full-length) (assay: nsRBNS (natural sequence RNA bind-n-seq); RBNS binding buffer (assumed for nsRBNS): 25 mM Tris pH 7.5, 150 mM KCl, 3 mM MgCl2, 0.01% Triton X-100, 500 ug/ml BSA, 20 U/ml SUPERase-In, 4 C; UNK is unkempt and MSI1 is Musashi-1; names of the RNAs are library labels; protein concentration not given here; high values mean tight binding).
B1 gave a binding signal of 3.69 enrichment R.
Work on B2 yielded a binding signal of 0.384 enrichment R.
With B3 the binding signal was 0.489 enrichment R.
For B4, the binding signal was 0.977 enrichment R.
For B5, the binding signal was 3.66 enrichment R.
In the case of B6, the binding signal is reported as 28.9 enrichment R.
B7 was tested, and the binding signal was 0.846 enrichment R.
Binder B8 has a binding signal of 0.504 enrichment R.
In the case of B9, the binding signal is reported as 0.728 enrichment R.
Work on B10 yielded a binding signal of 0.449 enrichment R.
For B11, the binding signal was 2.3 enrichment R.
Binder B12 has a binding signal of 3.16 enrichment R.
B13 showed a binding signal of 12.3 enrichment R.
With B14 the binding signal was 0.83 enrichment R.
B15 showed a binding signal of 11.6 enrichment R.
Work on B16 yielded a binding signal of 0.685 enrichment R.
